Results from PubChem BioAssay (NCI).
About 79,000 compounds went through this panel and 15% of them were active in at least one assay; those are over-represented in the sample as a whole. Unmarked numbers belong to inactive results. The source made the active and inactive calls. Rule as the data show it: active = growth inhibition above about 70%; inactive = the rest.

What was measured:
[1] = NCI Yeast Anticancer Drug Screen. Data for the rad52 strain (AID 147);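 also: 0% = growth of vehicle-treated control cultures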; settings: S. cerevisiae rad52 mutant growth inhibition, hits give high values
In short: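 Measured: yeast growth inhibition. System: strain with a defined DNA damage repair alteration. Reference: vehicle-treated control cultures.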

[2] = NCI Yeast Anticancer Drug Screen. Data for the wt1 strain (AID 149);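 also: 0% = growth of vehicle-treated wt1 cultures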; settings: S. cerevisiae wt1 strain (SPY 50644) growth inhibition, hits give high values
In short: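 Measured: growth of wt1 yeast under compound versus vehicle treatment, reported as inhibition.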

[3] = NCI Yeast Anticancer Drug Screen. Data for the rad50EPP+ strain (AID 151);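 also: 0% = growth of vehicle-treated control cultures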; settings: S. cerevisiae rad50 mutant strain, hits give high values
In short: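 One strain with a rad50 alteration (rad50EPP+) was compound-treated, its growth then compared to that of vehicle controls.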

[4] = NCI Yeast Anticancer Drug Screen. Data for the rad50 strain (AID 155);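 also: 0% = growth of vehicle-only cultures of the same strain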; settings: S. cerevisiae rad50 strain growth inhibition, hits give high values
In short: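 Growth of the mutant yeast was measured after compound exposure and referenced to vehicle-treated cultures.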

[5] = NCI Yeast Anticancer Drug Screen. Data for the mec2-1 strain (AID 157); settings: S. cerevisiae mec2-1 strain, hits give high values
In short: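 Test agents were screened against the mec2-1 yeast strain, with defined DNA repair or cell cycle alteration. Growth was scored as inhibition against vehicle-only controls.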

[6] = NCI Yeast Anticancer Drug Screen. Data for the rad14 strain (AID 159);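 also: 0% = growth of vehicle-treated control cultures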; settings: S. cerevisiae rad14 strain growth inhibition, hits give high values
In short: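 Here, inhibition of yeast growth was measured after compound exposure, using a strain with a genetic defect in DNA damage repair and vehicle-treated cultures as the reference.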

[7] = NCI Yeast Anticancer Drug Screen. Data for the sgs1 mgt1 strain (AID 161);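 also: 0% = growth of cultures given vehicle only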; settings: S. cerevisiae sgs1 mgt1 strain, hits give high values
In short: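 Inhibition of yeast growth, normalised to vehicle-treated controls, is reported for a strain bearing genetic alterations in DNA damage repair.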

[8] = NCI Yeast Anticancer Drug Screen. Data for the CLN2oe strain (AID 163);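 also: 0% = growth of vehicle-only control cultures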; settings: S. cerevisiae CLN2oe strain, hits give high values
In short: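 Here, growth inhibition in a cell-cycle-altered yeast strain after compound exposure was quantified against vehicle control growth.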

[9] = NCI Yeast Anticancer Drug Screen. Data for the cln2 rad14 strain (AID 165);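 also: 0% = growth equal to vehicle treated cultures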; settings: S. cerevisiae cln2 rad14 strain, hits give high values
In short: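 Growth of compound-exposed yeast (cln2 rad14 genotype) measured and expressed as inhibition relative to vehicle.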

[10] = NCI Yeast Anticancer Drug Screen. Data for the bub3 strain (AID 167); settings: S. cerevisiae bub3 mutant strain, hits give high values
In short: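 Whole-cell yeast assay. The mutant strain was incubated with compounds, and growth inhibition was determined by comparison with vehicle-treated cells.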

[11] = NCI Yeast Anticancer Drug Screen. Data for the wt2 strain (AID 169);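 also: 0% = growth of vehicle-treated yeast cultures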; settings: S. cerevisiae wt2 strain growth inhibition, hits give high values
In short: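 Genetically defined yeast strains from a DNA-repair/cell-cycle panel were used. Compound-exposed yeast growth was measured, and the inhibition was calculated relative to vehicle treatment.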

[12] = NCI Yeast Anticancer Drug Screen. Data for the mlh1 strain (AID 171);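 also: 0% = growth of vehicle-treated control cultures of the same strain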; settings: S. cerevisiae mlh1 strain growth inhibition, hits give high values
In short: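 Here the genetically defined yeast mutant is grown with each compound, and the extent to which its growth falls below that of vehicle-exposed cells is reported.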

[13] = NCI Yeast Anticancer Drug Screen. Data for the sgs1 strain (AID 173);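 also: 0% = growth of vehicle-only control cultures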; settings: S. cerevisiae sgs1 mutant, hits give high values
In short: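 Relative growth inhibition, referenced to vehicle, was determined in a yeast strain with a defined alteration affecting DNA damage repair or cell cycle control after compound exposure.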

[14] = NCI Yeast Anticancer Drug Screen. Data for the mlh1 rad18 strain (AID 175); settings: S. cerevisiae mlh1 rad18 strain growth inhibition, hits give high values
In short: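 In this whole-cell yeast screen, a strain with altered DNA damage repair is challenged with compound, and its growth is measured against matched vehicle-treated controls.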

[15] = NCI Yeast Anticancer Drug Screen. Data for the rad18 strain (AID 177); settings: S. cerevisiae rad18 mutant growth inhibition, hits give high values
In short: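 Screen uses a yeast strain with a defined lesion in DNA damage repair; compound effect is read as loss of growth compared to untreated vehicle cultures.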

[16] = at 5.0 µM (retest, dose inferred, filed as 0.5)
[17] = at 50.0 µM (retest, dose inferred, filed as 5.0)

Work on `CCOC(=O)c1csc(Br)n1` yielded a growth inhibition ([1]; at 1.2 µM) of -2%, a growth inhibition ([1]; at 3.7 µM) of -3% and a growth inhibition ([1]; at 11.0 µM) of -7%. For the same compound, the growth inhibition ([1]; at 33.0 µM) was -5%, the growth inhibition ([1]; at 100.0 µM) was -9% and the growth inhibition ([2]; at 1.2 µM) was 3%. For the same compound, the growth inhibition ([2]; at 3.7 µM) was -3%, the growth inhibition ([2]; at 11.0 µM) was -3% and the growth inhibition ([2]; at 33.0 µM) was -3%. For the same compound, the growth inhibition ([2]; at 100.0 µM) was -5%, the growth inhibition ([3]; at 1.2 µM) was -2% and the growth inhibition ([3]; at 3.7 µM) was 4%. For the same compound, the growth inhibition ([3]; at 11.0 µM) was -2%, the growth inhibition ([3]; at 33.0 µM) was 0% and the growth inhibition ([3]; at 100.0 µM) was -4%. The growth inhibition ([4]; at 1.2 µM) was -5%, the growth inhibition ([4]; at 3.7 µM) was 1% and the growth inhibition [4, 16] was -4%. For the same compound, the growth inhibition ([4]; at 11.0 µM) was 0%, the growth inhibition ([4]; at 33.0 µM) was -1% and the growth inhibition [4, 17] was -3%. For the same compound, the growth inhibition ([4]; at 50.0 µM) was 98.6% (active), the growth inhibition ([4]; at 100.0 µM) was -12% and the growth inhibition ([5]; at 1.2 µM) was -7%. It also gave a growth inhibition ([5]; at 3.7 µM) of -2%, a growth inhibition [5, 16] of -16% and a growth inhibition ([5]; at 11.0 µM) of -3%. For the same compound, the growth inhibition ([5]; at 33.0 µM) was -5%, the growth inhibition [5, 17] was -7% and the growth inhibition ([5]; at 50.0 µM) was 99.5% (active). The growth inhibition ([5]; at 100.0 µM) was -3%, the growth inhibition ([6]; at 1.2 µM) was 0% and the growth inhibition ([6]; at 3.7 µM) was 2%. For the same compound, the growth inhibition ([6]; at 11.0 µM) was -2%, the growth inhibition ([6]; at 33.0 µM) was -4% and the growth inhibition ([6]; at 100.0 µM) was -8%. The growth inhibition [7, 16] was -18%, the growth inhibition [7, 17] was -6% and the growth inhibition ([7]; at 50.0 µM) was 97.8% (active). It also gave a growth inhibition ([8]; at 1.2 µM) of -2%, a growth inhibition ([8]; at 3.7 µM) of -5% and a growth inhibition ([8]; at 11.0 µM) of 0%. For the same compound, the growth inhibition ([8]; at 33.0 µM) was 0%, the growth inhibition ([8]; at 100.0 µM) was -4% and the growth inhibition [9, 16] was -8%. The growth inhibition [9, 17] was 39%, the growth inhibition ([9]; at 50.0 µM) was 83.5% (active) and the growth inhibition ([10]; at 1.2 µM) was -5%. The growth inhibition ([10]; at 3.7 µM) was -4%, the growth inhibition [10, 16] was -11% and the growth inhibition ([10]; at 11.0 µM) was -6%. For the same compound, the growth inhibition ([10]; at 33.0 µM) was -6%, the growth inhibition [10, 17] was -7% and the growth inhibition ([10]; at 50.0 µM) was 99% (active). The growth inhibition ([10]; at 100.0 µM) was -14%, the growth inhibition ([11]; at 1.2 µM) was -2% and the growth inhibition ([11]; at 3.7 µM) was -2%. For the same compound, the growth inhibition ([11]; at 11.0 µM) was -2%, the growth inhibition ([11]; at 33.0 µM) was -4% and the growth inhibition ([11]; at 100.0 µM) was -4%. The growth inhibition ([12]; at 1.2 µM) was 3%, the growth inhibition ([12]; at 3.7 µM) was -7% and the growth inhibition ([12]; at 11.0 µM) was 0%. The growth inhibition ([12]; at 33.0 µM) was 3%, the growth inhibition ([12]; at 100.0 µM) was 0% and the growth inhibition ([13]; at 1.2 µM) was -2%. For the same compound, the growth inhibition ([13]; at 3.7 µM) was -2%, the growth inhibition ([13]; at 11.0 µM) was -1% and the growth inhibition ([13]; at 33.0 µM) was -3%. For the same compound, the growth inhibition ([13]; at 100.0 µM) was -6%, the growth inhibition [14, 16] was -16% and the growth inhibition [14, 17] was -18%. For the same compound, the growth inhibition ([14]; at 50.0 µM) was 78.3% (active), the growth inhibition ([15]; at 1.2 µM) was -1% and the growth inhibition ([15]; at 3.7 µM) was -3%. For the same compound, the growth inhibition ([15]; at 11.0 µM) was 1%, the growth inhibition ([15]; at 33.0 µM) was -4% and the growth inhibition ([15]; at 100.0 µM) was -14%.

Compound `Nc1cc(S(N)(=O)=O)ccc1SSc1ccc(S(N)(=O)=O)cc1N` has a growth inhibition ([1]; at 1.2 µM) of 1%, a growth inhibition ([1]; at 3.7 µM) of 10% and a growth inhibition ([1]; at 11.0 µM) of 21%. For the same compound, the growth inhibition ([1]; at 33.0 µM) was 50%, the growth inhibition ([1]; at 100.0 µM) was 81% (active) and the growth inhibition ([2]; at 1.2 µM) was 1%. It also gave a growth inhibition ([2]; at 3.7 µM) of -2%, a growth inhibition ([2]; at 11.0 µM) of 0% and a growth inhibition ([2]; at 33.0 µM) of 12%. The growth inhibition ([2]; at 100.0 µM) was 51%, the growth inhibition ([3]; at 1.2 µM) was -2% and the growth inhibition ([3]; at 3.7 µM) was 2%. For the same compound, the growth inhibition ([3]; at 11.0 µM) was 19%, the growth inhibition ([3]; at 33.0 µM) was 79% (active) and the growth inhibition ([3]; at 100.0 µM) was 93% (active). It also gave a growth inhibition ([4]; at 1.2 µM) of 5%, a growth inhibition ([4]; at 3.7 µM) of 8% and a growth inhibition [4, 16] of 13%. It also gave a growth inhibition ([4]; at 11.0 µM) of 22%, a growth inhibition ([4]; at 33.0 µM) of 33% and a growth inhibition [4, 17] of 52%. For the same compound, the growth inhibition ([4]; at 50.0 µM) was 71.6% (active), the growth inhibition ([4]; at 100.0 µM) was 71% (active) and the growth inhibition ([5]; at 1.2 µM) was 1%. The growth inhibition ([5]; at 3.7 µM) was 5%, the growth inhibition [5, 16] was 9% and the growth inhibition ([5]; at 11.0 µM) was 12%. It also gave a growth inhibition ([5]; at 33.0 µM) of 29%, a growth inhibition [5, 17] of 10% and a growth inhibition ([5]; at 50.0 µM) of 41.1%. For the same compound, the growth inhibition ([5]; at 100.0 µM) was 63%, the growth inhibition ([6]; at 1.2 µM) was 1% and the growth inhibition ([6]; at 3.7 µM) was -7%. The growth inhibition ([6]; at 11.0 µM) was 3%, the growth inhibition ([6]; at 33.0 µM) was 12% and the growth inhibition ([6]; at 100.0 µM) was 89% (active). It also gave a growth inhibition [7, 16] of -7%, a growth inhibition [7, 17] of 55% and a growth inhibition ([7]; at 50.0 µM) of 56.6%. It also gave a growth inhibition ([8]; at 1.2 µM) of 1%, a growth inhibition ([8]; at 3.7 µM) of -1% and a growth inhibition ([8]; at 11.0 µM) of 2%. For the same compound, the growth inhibition ([8]; at 33.0 µM) was 13%, the growth inhibition ([8]; at 100.0 µM) was 49% and the growth inhibition [9, 16] was 16%. It also gave a growth inhibition [9, 17] of 0%, a growth inhibition ([9]; at 50.0 µM) of 21.7% and a growth inhibition ([10]; at 1.2 µM) of -1%. It also gave a growth inhibition ([10]; at 3.7 µM) of 3%, a growth inhibition [10, 16] of -21% and a growth inhibition ([10]; at 11.0 µM) of 9%. The growth inhibition ([10]; at 33.0 µM) was 21%, the growth inhibition [10, 17] was 12% and the growth inhibition ([10]; at 50.0 µM) was 62.3%. It also gave a growth inhibition ([10]; at 100.0 µM) of 67%, a growth inhibition ([11]; at 1.2 µM) of -1% and a growth inhibition ([11]; at 3.7 µM) of -1%. It also gave a growth inhibition ([11]; at 11.0 µM) of 4%, a growth inhibition ([11]; at 33.0 µM) of 27% and a growth inhibition ([11]; at 100.0 µM) of 54%. For the same compound, the growth inhibition ([12]; at 1.2 µM) was 4%, the growth inhibition ([12]; at 3.7 µM) was 4% and the growth inhibition ([12]; at 11.0 µM) was 12%. The growth inhibition ([12]; at 33.0 µM) was 28%, the growth inhibition ([12]; at 100.0 µM) was 75% (active) and the growth inhibition ([13]; at 1.2 µM) was 2%. The growth inhibition ([13]; at 3.7 µM) was 9%, the growth inhibition ([13]; at 11.0 µM) was 26% and the growth inhibition ([13]; at 33.0 µM) was 53%. The growth inhibition ([13]; at 100.0 µM) was 82% (active), the growth inhibition [14, 16] was 5% and the growth inhibition [14, 17] was 31%. For the same compound, the growth inhibition ([14]; at 50.0 µM) was 73% (active), the growth inhibition ([15]; at 1.2 µM) was -14% and the growth inhibition ([15]; at 3.7 µM) was 7%. For the same compound, the growth inhibition ([15]; at 11.0 µM) was 28%, the growth inhibition ([15]; at 33.0 µM) was 52% and the growth inhibition ([15]; at 100.0 µM) was 78% (active).
